From PubChem BioAssay (EPA / NIEHS)
“And” between values parts separate entries of the source, which are not always exact repeats. Equal values may be shown once. Results filed as inconclusive are left out. A structure can be active in one record and inactive in another. The source made the active and inactive calls. Rule for the calls, unless noted: active = hit-call score of the fitted dose curve at least 0.9, where 1 is the maximum; inactive = score below 0.9.

What was measured:
[1] = read-out: Interleukin-8 (IL8), CXCL8 (gene 3576); test: BSK_3C_IL8: BioMAP Diversity Plus: 3C Assay for Interleukin-8 (IL8) Biomarker Activity (AID 2283020); settings: primary human endothelial cells (HUVEC); actives raise or lower the signal
How it was run: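 HUVEC, 3C stimulation; 24 h compound exposure; IL-8 read by ELISA; gain or loss of signal fitted relative to DMSO control.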

[2] = read-out: Monokine induced gamma interferon (MIG), CXCL9 (gene 4283); test: BSK_3C_MIG: BioMAP Diversity Plus: 3C Assay for Monokine induced gamma interferon (MIG) Biomarker Activity (AID 2283021); settings: primary human endothelial cells (HUVEC); actives raise or lower the signal;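 for AC50: MIG protein level measured by immunoassay in the treated endothelial cultures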
How it was run: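 HUVEC, 3C system; 24 h chemical exposure; MIG by ELISA; bidirectional fit vs DMSO baseline.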

[3] = target: human Vitamin D Receptor (VDR), VDR (gene 7421) (UniProt P11473); test: ATG_VDR_TRANS: Attagene TRANS-FACTORIAL HepG2 Assay for human Vitamin D Receptor (VDR) (AID 2283022; active = hit-call score of the fitted dose curve at least 0.9, where 1 is the maximum)
How it was run: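 HepG2 cells were transiently transfected with multiple GAL4-UAS reporter units, so signal reflects exogenous chimeric receptor-Gal4 activity. After 24 h compound exposure, reporter mRNA was measured by RT-PCR, fluorescent labelling and capillary electrophoresis, fitted for gain of signal versus DMSO.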

[4] = BSK_3C_SRB: Viability Assessment in the BioMAP Diversity Plus: 3C Assay (AID 2283023); settings: primary human endothelial cells (HUVEC);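 note: fitted both ways against DMSO so a hit may be signal rise or drop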
How it was run: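 Primary human umbilical vein endothelial cells in the 3C system were read 24 h after compound dosing. Total protein was stained with 0.1% sulforhodamine B after 10% TCA fixation and read at 560 nm, with bidirectional fitting against DMSO as baseline.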

[5] = read-out: Matrix Metallopeptidase 1 (MMP1), MMP1 (gene 4312); test: BSK_BE3C_MMP1: BioMAP Diversity Plus: BE3C Assay for Matrix Metallopeptidase 1 (MMP1) Biomarker Activity (AID 2283024); settings: primary human bronchial epithelial cells; actives raise or lower the signal
How it was run: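 ELISA read-out of MMP1 in human lung bronchial epithelial primary cultures, 24 h post-dose; bidirectional curve fit vs DMSO baseline, gain or loss of signal scored.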

[6] = BSK_3C_Vis: BioMAP Diversity Plus: 3C Assay for Morphology Visualization (AID 2283025); settings: primary human endothelial cells (HUVEC);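 note: fitted both ways so gain or loss versus DMSO counts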;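 for AC50: light microscopy image of cell morphology used as background control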
How it was run: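 HUVEC, 3C system; light microscopy of morphology at 24 h post-dose. Bidirectional fit vs DMSO baseline. Secondary readout, background-control function.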

[7] = read-out: Pselectin, SELP (gene 6403); test: BSK_4H_Pselectin: BioMAP Diversity Plus: 4H Assay for Pselectin Biomarker Activity (AID 2283026); settings: primary human endothelial cells (HUVEC); actives raise or lower the signal
How it was run: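 HUVEC, 24 h chemical exposure; P-selectin read by ELISA. Bidirectional curve fit vs DMSO baseline; gain or loss of signal scored.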

[8] = BSK_4H_SRB: Viability Assessment in the BioMAP Diversity Plus: 4H Assay (AID 2283027); settings: primary human endothelial cells (HUVEC);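 note: cells exposed to compound for 24 h before staining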;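 for AC50: curves fitted both ways versus DMSO so AC50 may be loss or gain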
How it was run: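 Cytotoxicity readout: sulforhodamine B (0.1%) staining of total protein after 10% TCA fixation, measured at 560 nm in human umbilical vein endothelium at 24 h. DMSO set the baseline; fitting was bidirectional.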

[9] = BSK_BE3C_SRB: Viability Assessment in the BioMAP Diversity Plus: BE3C Assay (AID 2283028); settings: primary human bronchial epithelial cells;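 for AC50: fitted both ways so AC50 may mark signal gain or loss versus DMSO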
How it was run: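 Human primary bronchial epithelial cells were exposed to test chemicals for 24 h. Total protein in parallel cultures was then measured by staining with 0.1% sulforhodamine B after 10% TCA fixation, with absorbance read at 560 nm. Activity was fitted bidirectionally against DMSO.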

[10] = read-out: Thrombomodulin, THBD (gene 7056); test: BSK_3C_Thrombomodulin: BioMAP Diversity Plus: 3C Assay for Thrombomodulin Biomarker Activity (AID 2283029); settings: primary human endothelial cells (HUVEC); actives raise or lower the signal
How it was run: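 HUVEC, 3C conditions; compound 24 h; thrombomodulin by ELISA; bidirectional curve fit vs DMSO baseline; parallel SRB total-protein staining for cytotoxicity.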

Measured: AC50

Sequence of human Vitamin D Receptor (VDR), VDR (gene 7421) (P11473 whole entry, looked up, the tested form may be a part): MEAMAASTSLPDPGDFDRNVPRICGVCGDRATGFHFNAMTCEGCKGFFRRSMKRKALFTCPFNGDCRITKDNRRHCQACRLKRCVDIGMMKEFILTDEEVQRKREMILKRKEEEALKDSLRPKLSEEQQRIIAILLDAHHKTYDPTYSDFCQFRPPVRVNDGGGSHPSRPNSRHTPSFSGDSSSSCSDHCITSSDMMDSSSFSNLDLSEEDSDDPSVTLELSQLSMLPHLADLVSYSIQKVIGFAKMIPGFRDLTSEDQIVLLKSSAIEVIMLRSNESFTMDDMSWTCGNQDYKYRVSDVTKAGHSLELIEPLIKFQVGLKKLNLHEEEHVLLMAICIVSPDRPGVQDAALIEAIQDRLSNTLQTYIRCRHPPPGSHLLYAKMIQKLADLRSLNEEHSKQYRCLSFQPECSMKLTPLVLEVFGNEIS

CC1(C)CC(O)CC(C)(C)N1[O]
inactive: all assays above

O=C(O)C(F)(F)C(F)(F)C(F)(F)C(F)(F)C(=O)O
not listed: [6]
inactive: all other assays above

Clc1cc(Cl)c(Cl)c(Cl)c1Cl
active: [7] 34.7 µM
inactive: all other assays above

CCCCCCCO
inactive: all assays above

C=CC(=O)NCOCCCC
inactive: all assays above

C=CC(=O)NC(C)(C)C
inactive: all assays above

CC/C=C\C/C=C\C/C=C\CCCCCCCC(=O)OC
active: [1] 37.2 µM | [2] 37.2 µM | [4] 29.8 µM | [5] 33.6 µM | [6] 37.5 µM | [7] 19.9 µM | [8] 20 µM | [9] 28.5 µM | [10] 5.05 µM
inactive: [3]

CCNc1nc(NC(C)(C)C)nc(OC)n1
inactive: all assays above

CC(C)[N+](C)(CCOC(=O)C1c2ccccc2Oc2ccccc21)C(C)C
inactive: all assays above

Fc1ccc(Br)cc1
inactive: all assays above

C[N+](C)(C)CCCNS(=O)(=O)C(F)(F)C(F)(F)C(F)(F)C(F)(F)C(F)(F)C(F)(F)C(F)(F)C(F)(F)F
inactive: [1] | [2] | [3] | [5] | [8] | [9] | [10]
active: [1] 44.3 µM | [4] 30.7 µM and 20.8 µM | [5] 19.6 µM | [7] 30 µM and 16.8 µM

CC(Cl)COP(=O)(OCC(C)Cl)OCC(C)Cl (centres undefined)
inactive: all assays above

CC/C=C\CCOC(=O)c1ccccc1O
active: [1] 34.7 µM | [4] 29.9 µM | [6] 37.1 µM | [7] 12.4 µM | [8] 14.2 µM
inactive: all other assays above

Nc1cccc(N)n1
inactive: all assays above

c1ccc2c(c1)[nH]c1ccccc12
active: [5] 0.126 µM | [10] 6.87 µM
inactive: [1] | [2] | [4] | [5] | [6] | [7] | [8] | [9] | [10]

COc1ccc(C(=O)/C(Br)=C\C(=O)O)cc1
active: [1] 20 µM and 25.9 µM | [2] 35.3 µM and 34.3 µM | [6] 37.4 µM and 37.5 µM | [7] 6.04 µM and 16.3 µM | [8] 20 µM and 17.1 µM | [10] 34.9 µM and 35.4 µM
inactive: [3] | [4] | [5] | [9]

Cc1ccc([N+](=O)[O-])cc1N
inactive: all assays above

CC(CCC(=O)O)(c1ccc(O)cc1)c1ccc(O)cc1
not listed: [6]
inactive: all other assays above

CCCCCCCCCCCC(=O)N(C)CC(=O)O
active: [5] 8.01 µM and 15.5 µM | [7] 1.89 µM
inactive: [1] | [2] | [3] | [4] | [7] | [8] | [9] | [10]

C=C(C)C(=O)OCCCCCCCCCCCC
inactive: all assays above

c1ccc2sc(SSN3CCOCC3)nc2c1
active: [4] 6.19 µM | [6] 8.8 µM | [7] 4.4 µM | [8] 5.2 µM
not listed: [10]
inactive: all other assays above

C=CC(=O)OCCCCCCOC(=O)C=C
active: [1] 12.3 µM | [2] 20 µM | [4] 20 µM | [6] 12.9 µM | [7] 10.3 µM | [8] 20 µM
inactive: [3] | [5] | [9] | [10]
